Assay [1] can be described thus: NCI Yeast Anticancer Drug Screen. Data for the rad50 strain (AID 155).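 Note: 0% = growth of vehicle-only cultures of the same strain.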 Particulars: S. cerevisiae rad50 strain growth inhibition; at 50.0 µM; hits give high values. Put shortly: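 Inhibition values express reduced yeast growth in compound-treated cultures relative to vehicle-treated controls.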
Assay [2] is described as follows: NCI Yeast Anticancer Drug Screen. Data for the mec2-1 strain (AID 157). Particulars: S. cerevisiae mec2-1 strain, at 50.0 µM, hits give high values. Put shortly:
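Test agents were screened against the mec2-1 yeast strain, with defined DNA repair or cell cycle alteration. Growth was scored as inhibition against vehicle-only controls.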

A short description of assay [3]: NCI Yeast Anticancer Drug Screen. Data for the sgs1 mgt1 strain (AID 161).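 Note: 0% = growth of cultures given vehicle only.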 Particulars: S. cerevisiae sgs1 mgt1 strain, at 50.0 µM, hits give high values. In short, it runs like this:
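Mutant yeast exposed to compound; growth scored against vehicle-only wells.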

The nature of assay [4]: NCI Yeast Anticancer Drug Screen. Data for the cln2 rad14 strain (AID 165).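 Note: 0% = growth equal to vehicle treated cultures.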 Conditions: S. cerevisiae cln2 rad14 strain, at 50.0 µM, hits give high values. In short, it runs like this:
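Growth of compound-exposed yeast (cln2 rad14 genotype) measured and expressed as inhibition relative to vehicle.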

A short description of assay [5]: NCI Yeast Anticancer Drug Screen. Data for the bub3 strain (AID 167). Conditions: S. cerevisiae bub3 mutant strain, at 50.0 µM, hits give high values. Put shortly:
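Steps: expose the mutant yeast strain to compound; grow alongside vehicle-treated cultures; measure growth; express inhibition against the vehicle cultures.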

The nature of assay [6]: NCI Yeast Anticancer Drug Screen. Data for the mlh1 rad18 strain (AID 175). Particulars: S. cerevisiae mlh1 rad18 strain growth inhibition; at 50.0 µM; hits give high values. In short, it runs like this: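 In this whole-cell yeast screen, a strain with altered DNA damage repair is challenged with compound, and its growth is measured against matched vehicle-treated controls.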

Each structure is given as a SMILES string. About 79,000 compounds went through this panel and 15% of them were active in at least one assay; those are over-represented in the sample as a whole. Unmarked numbers belong to inactive results. Activity calls are given as the source filed them. Cut-off read from the data, not from the text of the source: active = growth inhibition above about 70%; inactive = the rest.

Take `Nc1nc(SCC(=O)c2ccc(Br)cc2)c2[nH]cnc2n1`: the growth inhibition in assay [1] is 23.2%; in assay [2], 3.35%; in assay [3] it was -10.9%; in assay [4], 10.1%; in assay [5], 23.1%; in assay [6] it was 26.9%.

Consider `CCC/C(Cl)=N\OC(=O)Nc1ccc(OC(F)(F)F)cc1`, for which the growth inhibition in assay [1] is 24%; in assay [2], 24.8%; in assay [3] it was 91% (active); in assay [4] it was 20.1%; in assay [5] it was 28.8%; in assay [6], 58.6%.

`CNC(=O)CNC(=O)C(Cc1ccc(NC(=O)CCCCC(C)=O)cc1)NC(=O)C(CCC(=O)OCc1ccccc1)NC(=O)OC(C)(C)C` (stereo not given): the growth inhibition is -19.6% in assay [1]; -23.6% in assay [2]; -26.1% in assay [3]; 0% in assay [4]; -30.1% in assay [5]; -17.1% in assay [6].

`Nc1ccc(P(=O)(Nc2ccc3ccccc3c2)Nc2ccc3ccccc3c2)cc1`: the growth inhibition is 83.2% (active) in assay [1]; 67.5% in assay [2]; 89.2% (active) in assay [3]; 79.9% (active) in assay [4]; 83.2% (active) in assay [5]; 91.2% (active) in assay [6].

For the molecule `COc1ccc(OC)c(CCCC(=O)O)c1`, the growth inhibition in assay [1] is 9.6%; in assay [2] it was 7.65%; in assay [3], 2.7%; in assay [4] it was 4.35%; in assay [5], 2.05%; in assay [6], -8.7%.

As to `COc1cc2c(cc1OC)C(=O)C1(C2)[C@H](c2ccccc2)C2C(=O)c3cc(OC)c(OC)cc3C2[C@H]1c1ccccc1` (stereo not given in full), the growth inhibition in assay [1] is -2.5%; in assay [2], 3.25%; in assay [3], 29.9%; in assay [4] it was 17.6%; in assay [5], 46%; in assay [6], 23.1%.

For `CC(=O)Nc1nnc(SCc2ccccc2)s1`, the growth inhibition in assay [1] was 9%; in assay [2] it was 6.35%; in assay [3] it was -4.4%; in assay [4], -10%; in assay [5], 3.4%; in assay [6], -20.6%.

As to `CN(C)CC1CCC(CN(C)C)C1=NO` (stereo not given), the growth inhibition is 13.7% in assay [1]; -2.55% in assay [2]; -4.1% in assay [3]; 7.4% in assay [4]; -1.5% in assay [5]; 6.45% in assay [6].

In the case of `[N-]=[N+]=NCN1C(=O)C2C3C=CC(C2C1=O)C1C2C(=O)N(CN=[N+]=[N-])C(=O)C2C31` (stereo not given), the growth inhibition in assay [1] is -3.2%; in assay [2], -4.1%; in assay [3] it was -39.4%; in assay [4] it was 4.4%; in assay [5], -25.8%; in assay [6] it was -42.1%.

As for `CC(=O)OCC(CO)(CO)COC(C)=O`, the growth inhibition in assay [1] is 8.25%; in assay [2], 8.65%; in assay [3], -16.2%; in assay [4] it was 7.45%; in assay [5], -3.7%; in assay [6] it was -6.7%.

Turning to `CCC(O)C(O)(c1ccccc1)c1ccccc1` (stereo not given), the growth inhibition in assay [1] was 4.05%; in assay [2] it was 8%; in assay [3], -8.8%; in assay [4] it was -2.75%; in assay [5] it was -1.2%; in assay [6] it was -6.7%.

`O=C(CCCCCCCCC(=O)NO)NO`: the growth inhibition in assay [1] was -10.8%; in assay [2], 0.45%; in assay [3], -2.9%; in assay [4], 4%; in assay [5] it was -2.95%; in assay [6] it was -2.5%.

Take `Brc1cn2[n+](c1)[B-]n1cc(Br)c[n+]1[B-]2`: the growth inhibition in assay [1] was 0.85%; in assay [2], -4.6%; in assay [3], -3.6%; in assay [4], -7.65%; in assay [5], 6.65%; in assay [6] it was 12%.

With `c1ccc(N2N=NC3C4CC(C5COCC54)C32)cc1` (stereo not given), the growth inhibition in assay [1] is 4.6%; in assay [2], -7.1%; in assay [3], -24.9%; in assay [4] it was -8.55%; in assay [5], 0.65%; in assay [6] it was -9.25%.

As for `O=C(O)COc1c2occc2cc2ccc(=O)oc12`, the growth inhibition in assay [1] was 7.9%; in assay [2] it was -12.4%; in assay [3], 22.7%; in assay [4], 1.55%; in assay [5], -3.1%; in assay [6], 6%.

`COc1ccc(C2CC(=O)Oc3ccccc3O2)cc1` (stereo not given): the growth inhibition in assay [1] was 39%; in assay [2], 16.4%; in assay [3] it was 32.2%; in assay [4], 27.9%; in assay [5], 23.6%; in assay [6], 38.1%.

For `CCOC(=O)C(CO)NC(=O)c1cnc2ccccc2c1` (stereo not given), the growth inhibition in assay [1] was 16.4%; in assay [2] it was 1.65%; in assay [3] it was 13.1%; in assay [4] it was -29.8%; in assay [5], -30.4%; in assay [6] it was 12.8%.

As for `NC(CS)=NCc1ccccc1`, the growth inhibition in assay [1] is 0.65%; in assay [2], -1.35%; in assay [3], -12.9%; in assay [4], -86.6%; in assay [5], 8.85%; in assay [6], -6%.

With `CCCCCCCCC(Cl)C(Cl)CCCCCCCC(=O)OC` (stereo not given), the growth inhibition was -30.2% in assay [1]; -33% in assay [2]; -20.3% in assay [3]; -13.8% in assay [4]; -5.15% in assay [5]; -22.1% in assay [6].

`COc1ccc(CCN=C2OCc3ccccc32)cc1OC`: the growth inhibition in assay [1] was 36.1%; in assay [2] it was -49.6%; in assay [3], -42.6%; in assay [4], -18.6%; in assay [5], -21.5%; in assay [6] it was -50.7%.

Values taken from PubChem BioAssay (NCI).
